About 13,000 (27%) of roughly 48,000 compounds showed an effect of 50% or more. The list shows a part of the results.
test system: Wolbachia pipientis; assay: Anti-Wolbachia Cell-Based Screen; type: functional; set-up: scale not given: in the data most compounds retested in dose-response had high values; details: 5 µM

Structure (SMILES)	Percent Effect [%]
Cc1ccc(F)cc1NC(=O)C1CCCN1C(=O)C(C)C (configuration not stated)	-3.665
CNC(=O)[C@@H]1C[C@@H](NC(=O)CCCc2cccs2)CN1C1CCOCC1	-14.74
COc1ccc(CN2CCn3cncc3C2)cc1Cn1cncn1	18.87
CN(C)CC(=O)N1C[C@H]2CCC[C@@]2(COc2ccccn2)C1.O=C(O)C(F)(F)F	-2.413
CCc1ccccc1NC(=O)c1cccc(N(C)S(C)(=O)=O)c1C	92
CCc1ccc(C(=O)O)cc1S(=O)(=O)Nc1ccc(=O)n(C)c1	-7.326
CNC(=O)N1CCC2(CC1)CC[C@@]1(C(=O)NC)CN(S(C)(=O)=O)C[C@@H]21	99.51
CCOc1ccc(Cl)c(C(=O)N2CCN(c3ccncc3)CC2)n1	119.1
CNC(=O)[C@@]12CCC3(CCN(C(=O)COC)CC3)[C@@H]1CN(S(C)(=O)=O)C2	102.3
CCN1CCN(C2CCN(Cc3nc4ccccc4o3)CC2)C1=O	-0.2621
OC1CCN(CCNc2ncc3c(n2)CCN3c2ccccc2)CC1	0.6072
CCS(=O)(=O)N1CCc2ccc(NC(=O)NCCc3ccccc3)cc21	122.4
CN(C)C(=O)c1cccnc1SCc1ccccc1C#N	100.1
CS(=O)(=O)NC[C@]12COC[C@H]1CN(C(=O)C1CC(F)(F)C1)C2	112.2
CC1(c2[nH]ncc2C(N)=O)CCN(S(=O)(=O)c2ccccc2)CC1	129
CN1CCCC(c2nccnc2-c2cccc(Cl)c2)C1 (configuration not stated)	117.7
Cl.Cl.OC(CN1CCN(Cc2ccccc2)CC1)C1CC1 (configuration not stated)	1.667
O=C(C1CCOCC1)N1C[C@H](OCc2cccnc2)[C@H]2COC[C@H]21	112.8
CCNC(=O)C1CCCN1S(=O)(=O)c1sc(=O)[nH]c1C (configuration not stated)	-8.251
CC(=O)Oc1ccnc(C(F)(F)F)c1C(C)=O	6.517
O=C(NCc1cccc(N2CC=CC2)c1)NCC(F)(F)F	2.139
O=C(O)C(F)(F)F.O=C(O)C(F)(F)F.O=C(O)C(F)(F)F.c1cncc(C[C@H]2[C@H](N3CCOCC3)CCN2Cc2nccs2)c1	6.166
Cc1noc(CN(Cc2ccc3c(c2)OCCO3)Cc2ccco2)n1	-7.452
CCc1ccc(-c2nn3c(nc2=O)-c2ccccc2NC3C(=O)O)cc1 (configuration not stated)	-8.075
Cc1cc(-c2nn(C)c(Cl)c2CN2CCOCC2CC(=O)O)no1 (configuration not stated)	1.04

Structure (SMILES)	Percent Effect [%]
c1cnn(C2CN(CCCOc3ccc4c(c3)OCO4)C2)c1	-8.072
CN(C)CCN1CCC2(CCCN(C(=O)C3CCC3)C2)CC1.O=C(O)C(F)(F)F.O=C(O)C(F)(F)F	-7.862
Cc1nc(CCN(C)C(=O)CN2CCCCCC2)no1	5.465
COCc1nc(C(=O)N(Cc2ccccc2)CC(C)C(=O)O)cs1 (configuration not stated)	6.809
Cc1ccc(S(=O)(=O)NC(=O)CCOCc2ccccc2)s1	4.537
O=C(NC1CCC1)[C@@H]1CCO[C@@H]2CCN(C3CCCC3)C[C@@H]21.O=C(O)C(F)(F)F	-2.811
COc1cc(Cl)c(C)cc1-n1nnc(C(=O)O)c1-c1ccncc1	-11.88
Cc1cnc(N2C[C@@H]3[C@@H](C(=O)NCC(C)C)CCS(=O)(=O)[C@@H]3C2)nc1	-2.009
CC(Cn1cccn1)C(=O)N1CCC(NS(C)(=O)=O)CC1 (configuration not stated)	-5.413
C=C(C)COc1cccc(C(=O)N(CC)Cc2noc(C)n2)c1	-33.22
O=C(Nc1cccnc1)Nc1cccc(CN2CCC(O)CC2)c1	-1.395
c1cnnc(N2CCCC2CNCc2nc(C3CC3)no2)c1 (configuration not stated)	6.175
O=C(O)C(F)(F)F.O=C([C@@H]1COC[C@H]2CN(C3CCOCC3)C[C@H]21)N1CCCO1	1.407
O=S(=O)(C1CC1)N1CC[C@]2(C[C@H](OCC3CCOCC3)CO2)C1	2.042
COCCC1(CO)CCCN(Cc2ccc(C(F)(F)F)cc2)C1 (configuration not stated)	-12.26
COc1ncccc1C(=O)N1CC(c2nc(-c3cccs3)no2)C1	5.63
c1cnn(CC2CCCN2c2ncnc3ccsc23)c1 (configuration not stated)	77.53
CN(Cc1ccsc1)Cc1ccc(C2CCCCO2)o1 (configuration not stated)	10.63
CCCSc1ccccc1NC(=O)N1CCC(N2CCSCC2)CC1	-2.644
CC1=N[C@@]2(CC[C@@H]3CN(CC(C)C)C[C@@H]32)C(=O)N1C.O=C(O)C(F)(F)F	8.258
O=C(c1cn(CCN2CCCCC2)nn1)N1CCCCO1	-10.33
Cc1nn(C)c(C)c1CCC(=O)N1CCCC(n2cccn2)C1 (configuration not stated)	104.5
Cc1cnc(N2CCC3(CC2)CC3C(=O)NCC2CC2)nc1 (configuration not stated)	-18.23
Cc1cc(C[C@@H]2COC[C@@H]2NC(=O)CN2CCOC2=O)on1	-12.63
O=C1OC2(CCNCC2)CN1CC(=O)N1CCC1c1cccs1 (configuration not stated)	-13.03

Structure (SMILES)	Percent Effect [%]
O=C(NC1CCCN(CCc2ccccc2)C1)c1cnccn1 (configuration not stated)	115.1
Cc1ccc(CNC2(Cc3cc(CC(C)C)on3)COC2)o1	0.7021
CNC(=O)c1nc(CN2CCOC(C(F)(F)F)C2)no1 (configuration not stated)	-14.11
O=C(c1ccc(Cl)cc1)N1CCn2c(nn(-c3ccncc3)c2=O)C1	118.8
O=C(NCc1ccco1)Nc1cccc(S(=O)(=O)C(F)F)c1	12.8
COc1ccc2c(c1)OCC(CNC(=O)c1ccncc1)C2 (configuration not stated)	2.151
Cc1cc(NC(=O)NCc2ccc(C)s2)no1	3.366
COc1nc2c(cc1C(=O)N(C)Cc1noc3c1CCCC3)CCC2	-4.32
CC1=N[C@@]2(CC[C@@H]3CN(C(=O)NC(C)C)C[C@@H]32)C(=O)N1CC1CC1	1.3
CCOc1ccc(NC(=O)NCC(C)(O)c2cccs2)cc1 (configuration not stated)	123.8
CC(C)CN1CCCn2nc(CNC(=O)OCc3ccccc3)cc2C1	17.53
OC(CNC1CCOCC1)c1cccc(OCc2ccccc2)c1 (configuration not stated)	100.2
CS(=O)(=O)N1CCCC12CCN(Cc1ccoc1)CC2	99.65
Cn1cnnc1CNC(=O)C1CCCN(Cc2cccc(F)c2)C1 (configuration not stated)	-3.668
COc1cccc2c1OCC(CNC(=O)CNC(N)=O)C2 (configuration not stated)	-0.3476
O=C(NCc1ccccc1OCC1CC1)C1CCOC1 (configuration not stated)	-26.71
CCN1CCN(C)C2(CCN(C(=O)CC(F)(F)F)CC2)C1=O	118.4
Cc1nc(-c2cccc(C(=O)O)c2)cc(C2CCN(C(C)C)C2)n1 (configuration not stated)	-0.6305
CC(O)CN1CC2(CCC1=O)CCN(C(=O)c1cnn(C)c1)CC2 (configuration not stated)	-4.211
CCN(CC)C1(Cc2cc(COC)on2)COC1	-6.864
Cc1ccc(C(=O)Nc2ccc(S(=O)(=O)/N=C3\CCCN3C)cc2)s1	80.8
NC(=O)C1CCN(C(=O)CCSCc2ccc(Cl)c(Cl)c2)CC1	148.4
Cn1cnnc1CN1CCC2(CCCN(C3CCCC3)C2=O)C1 (configuration not stated)	103.4
Cc1cccc(N2CCN(C(=O)CN3CCC(C(N)=O)CC3)CC2)c1	3.313
CCCC(C#N)NC(=O)c1sccc1CC (configuration not stated)	99.07

Structure (SMILES)	Percent Effect [%]
COC[C@H]1CNC(=O)[C@@H]2CCN(Cc3cccc(C)n3)CC[C@H]12	-1.462
CCc1nnsc1C(=O)N1CCOC(c2nc(C)n[nH]2)C1 (configuration not stated)	12.72
CCS(=O)(=O)N1Cc2c(Cn3cccc3)nn(C(C)C)c2C1	3.857
N#Cc1ccc(F)c(CN2CCCC2Cn2cnc3ccccc32)c1 (configuration not stated)	-5.507
Cn1cc(CNCCc2cccnc2)c(-c2cccnc2)n1	4.12
CN(C)C(C)(C)CNCc1cn(C)nc1-c1cccnc1.Cl	8.677
CC(C)NC(=O)N1CCC2(CC1)CN(C(=O)NC(C)C)CCO2	117
CC(C)n1cnnc1CNC(=O)CCCOc1ccccc1F	-11.73
CC(c1nc(C2CC2)no1)N1CCN(Cc2nnc(C3CC3)o2)CC1 (configuration not stated)	142.3
CCOCC1COCCC12CCN(C(=O)C1=CCCCC1)CC2 (configuration not stated)	5.493
CNC(=O)[C@@]12CCC3(CCNCC3)[C@@H]1CN(S(C)(=O)=O)C2	151.6
COc1ccc(NC(C)C(=O)N2CCN(c3ccccc3)CC2)cn1 (configuration not stated)	11.01
CN(C)c1ncc(C(=O)N2C[C@H]3C[C@H](Oc4ccccc4)C[C@H]3C2)cn1	125.1
Cc1[nH]c(=O)[nH]c(=O)c1CN1CCCC(CCc2c(F)cccc2F)C1 (configuration not stated)	-22.77
CN(Cc1cnccn1)C(=O)c1ccnc(OC2CCC2)c1	-12.54
COCc1nc2cc(NCc3sc(C)nc3C)ccc2o1	1.098
O=C(NCc1ccco1)[C@H]1C[C@H]2OCC[C@H]2N(C(=O)c2ccco2)C1	-11.04
COCCn1cc(C(=O)N2CCCC2c2cc(C)on2)c2ccccc21 (configuration not stated)	-11.13
O=C1CC2(CCN(CC3CC3)CC2)CN1Cc1cc(F)cc(F)c1	122.7
CCN(Cc1ccccc1)C1CCN(c2cc(C)nn2C)C1=O (configuration not stated)	8.776
Cc1nc(N2CCOCC2)nc(C)c1NS(=O)(=O)c1ccccc1	4.303
Cc1ccccc1CN(CC(=O)O)C(=O)COCC1CC1	-13.15

Source: ChEMBL document CHEMBL3988442, “University of Dundee, Small-Polar-MMV Screening Library” (2021)
